Source: PubChem BioAssay (NCATS)
Inconclusive results are not listed. Activity calls are given as the source filed them. Calls follow the shape of the dose curve; as a rule, active = well fitted curve in the direction sought with a large enough effect; inconclusive = small, poorly fitted or top-dose-only effect, or another doubt; inactive = no such curve, though single readings can be large; an effect the other way counts as inactive or inconclusive.

What was measured:
[1] = qHTS assay for measurement of the activity of small molecule inhibitors on Zika virus induced Caspase-3 activity in human iPSC derived neural progenitor cells (hNPCs) (AID 1224857); also: nearly all actives have a fitted effect of over 65% in size
How it was run: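 Cells were plated at 350 per well and grown 16 to 20 hours. Compound pretreatment lasted one hour, after which ZIKV (2 FFU/cell) was added for 6 hours. Percent inhibition was normalized between uninfected and infected controls.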

[2] = qHTS assay for measurement of the activity of small molecule inhibitors on Zika virus induced Caspase-3 activity in human astrocytoma cells (AID 1224859)
How it was run: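 Percent inhibition of virus-induced caspase-3/7 signal is calculated against uninfected and ZIKV-infected control cells. Cells are SNB-19, infected at 2 FFU/cell for 6 h after 1 h compound exposure.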

[3] = P-glycoprotein substrates identified in KB-8-5-11 adenocarcinoma cell line, qHTS therapeutic library screen (AID 1346987); also: nearly all actives have a fitted effect of over 65% in size
How it was run: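 KB-8-5-11, a colchicine-selected P-gp-overexpressing KB-3-1 subline, was grown without colchicine for the assay. Cells were seeded at 500 cells/well, dosed in concentration-response and incubated 72 h at 37 degree C, 5% CO2. Viability was read by CellTiter-Glo luminescence.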

[4] = NS1 protein of Zika virus - qHTS assay to identify small molecule inhibitors in human HEK 293 cells (AID 1347053); also: series mostly up to about 46 µM; nearly all actives have a fitted effect of over 55% in size
How it was run: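 HEK 293; 20 h pre-culture, 37 C/5% CO2; cpd 1 h pre-infection; ZIKV MR766, MOI = 0.5, 24 h, 37 C; TR-FRET NS1 readout (two anti-NS1 Abs); norm. to no-virus vs infected.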

[5] = qHTS of pediatric cancer cell lines to identify multiple opportunities for drug repurposing: Primary screen for TC32 cells (AID 1347089); also: nearly all actives have a fitted effect of over 60% in size
How it was run: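 Luminescent ATP read-out (CellTiter-Glo) of metabolically active TC32 cells after 48 h exposure. Concentration-response curves came from 11-point (MIPE, 0.78 nM–46 µM) or 8-point (NPC, 0.59 nM–46 µM) primary titrations; follow-up used 11 points.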

[6] = qHTS of pediatric cancer cell lines to identify multiple opportunities for drug repurposing: Primary screen for DAOY cells (AID 1347090); also: series mostly up to about 46 µM; nearly all actives have a fitted effect of over 55% in size
How it was run: (§1)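 Viability measured as metabolically active cells via CellTiter-Glo luminescence following 48 hours of compound exposure, 11-point dilutions in confirmatory testing. 500-1,000 cells/well plated 5 hours before dosing; controls were DMSO and 2.3 µM bortezomib.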

[7] = qHTS of pediatric cancer cell lines to identify multiple opportunities for drug repurposing: Primary screen for SJ-GBM2 cells (AID 1347091)
How it was run: as §1

[8] = qHTS of pediatric cancer cell lines to identify multiple opportunities for drug repurposing: Primary screen for A673 cells (AID 1347092); also: nearly all actives have a fitted effect of over 45% in size
How it was run: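 Cell viability of A673 measured by CellTiter-Glo ATP luminescence after 48 hours compound exposure. Dilution series spanned 0.78 nM to 46 µM (MIPE, 11-point) or 0.59 nM to 46 µM (NPC, 8-point); bortezomib 2.3 uM positive control.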

[9] = qHTS of pediatric cancer cell lines to identify multiple opportunities for drug repurposing: Primary screen for SK-N-MC cells (AID 1347093); also: series mostly up to about 46 µM
How it was run: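 Metabolically active cells were quantified by ATP-dependent luminescence (CellTiter-Glo, 15 min at room temperature) following 48 h treatment. Cells had been plated at 500-1,000 per well and settled for 5 h beforehand.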

[10] = qHTS of pediatric cancer cell lines to identify multiple opportunities for drug repurposing: Primary screen for BT-37 cells (AID 1347094); also: series mostly up to about 57 µM
How it was run: (§2)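 Viability was measured as metabolically active cells after 48 hours of treatment, read by CellTiter-Glo luminescence. Compounds were tested at multiple final concentrations, giving concentration-response curves.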

[11] = qHTS of pediatric cancer cell lines to identify multiple opportunities for drug repurposing: Primary screen for NB-EBc1 cells (AID 1347095)
How it was run: as §2

[12] = qHTS of pediatric cancer cell lines to identify multiple opportunities for drug repurposing: Primary screen for U-2 OS cells (AID 1347096); also: nearly all actives have a fitted effect of over 50% in size
How it was run: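 Viability after 48 h compound treatment at 37C, 500-1,000 cells/well, read as ATP luminescence with CellTiter-Glo. Primary screens used 11-point (MIPE, 0.78 nM-46 µM) or 8-point (NPC, 0.59 nM-46 µM) final concentrations; follow-up screens used 11-point dilutions.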

[13] = qHTS of pediatric cancer cell lines to identify multiple opportunities for drug repurposing: Primary screen for Saos-2 cells (AID 1347097); also: nearly all actives have a fitted effect of over 40% in size
How it was run: as §2

Measured: Potency

CCOC(=O)NNc1ccc(N(CC)CC(C)O)nn1 (configuration not stated)
inactive: all assays above

O=C(O)c1[nH]n(-c2ccc(S(=O)(=O)O)cc2)c(=O)c1N=Nc1ccc(S(=O)(=O)O)cc1
inactive: all assays above

CCC(C(=O)NC(=O)NC(C)=O)c1ccccc1 (configuration not stated)
inactive: all assays above

COc1cc(C(=O)NC2CCCNC2)cc(OC)c1OC (configuration not stated)
inactive: all assays above

CCCC(=O)O[C@]1(C(=O)COC(=O)CC)CC[C@H]2[C@@H]3CCC4=CC(=O)CC[C@]4(C)[C@H]3[C@@H](O)C[C@@]21C
inactive: all assays above

CN1C(=O)c2ccccc2C1=O
inactive: all assays above

CN1[C@@H]2CC[C@H]1CC(NC(=O)n1c(=O)[nH]c3ccccc31)C2 (some centres not stated)
inactive: all assays above

CCNC(=O)NCCCOc1cccc(CN2CCCCC2)c1
inactive: all assays above

CC(C)(C)c1nnc(NS(=O)(=O)c2ccccc2)s1
inactive: all assays above

O=C(O)[C@@H](O)[C@H](O)[C@H](O)[C@@H](O)C(=O)O
inactive: all assays above

C[C@]12CCC(=O)C=C1CC[C@@H]1[C@@H]2[C@@H](O)C[C@@]2(C)[C@H]1CC[C@]2(O)C(=O)COC(=O)CCC(=O)O
inactive: all assays above

Cc1ncc(CO)c(CO)c1O
not listed: [10]
inactive: all other assays above

CC(C)(C)C(=O)OCOC(=O)C1N2C(=O)CC2S(=O)(=O)C1(C)C (configuration not stated)
inactive: all assays above

O=C(Oc1ccccc1)c1cccc(C(=O)Oc2ccccc2)c1
inactive: all assays above

CCOC(=O)Cn1cccc1-c1nc(-c2ccc(OC)cc2)c(-c2ccc(OC)cc2)s1
not listed: [11]
inactive: all other assays above

CC1c2ccccc2CN1NC(=O)c1ccc(Cl)c(S(N)(=O)=O)c1 (configuration not stated)
not listed: [10] | [13]
inactive: all other assays above

CC(=O)Nc1ccc(S(=O)(=O)Nc2cc(C)on2)cc1
inactive: all assays above
